# This excerpt belongs to a sample that is enriched for the strongest signals.
# B1: GroEL (Clostridium difficile), Q18CT5 (protein)
# chain: MAKEIKFSEETRRALEAGVNKLADTVKVTLGPKGRNVILDKKFGSPLITNDGVTIAKEIELEDRFENMGAQLVKEVATKTNDVAGDGTTTATVLAQAIIREGLKNVTAGANPILLRKGIQKAVTVAVEELKNQSRIVETQEAISQVASISAGDEEVGKLIAEAMEIVGKDGVITVEESQTMNTELDAVEGMQFDRGFVSAYMVTDVDKMEAVLNDPYILITDKKISNIQELLPVLEQIVQQGKKLLIIAEDVEGEALSTLVVNKLRGTFDVVAVKAPGFGDRRKEMLQDIAILTGAQVISEELGYDLKEADLSMLGRASSVKVTKESTTIVDGSGDKKAIEDRVTQIKHQVEQTTSDFDREKLMERLAKLAGGVAVVKVGAATEVELKERKLRIEDALNATRAAVEEGIVAGGGTAFVSVIPAIGTLIESLEGEVKLGAQIVKKALEEPLRQIAINAGLEGAVIVQNVVNSEAETGFDALNEKYVNMIEAGIVDPTKVSRSALQNAASIASTFLTTEAAVADLPEKEDAGMPGMGGGMPGMM
# What was measured:
# Test in all cases: glycan array binding signal (z-score within array); higher = stronger binding
# Conditions in all cases: glycan notation: IUPAC condensed, linker removed
# [1] = biological target: Fuc(a1-2)Gal(b1-3)GalNAc(a1-3)[Fuc(a1-2)]Gal(b1-4)GlcNAc
# In short: (§1)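 Columns mapping to the same glycan were averaged after glycan names were converted to IUPAC-condensed notation. The data come from 3228 arrays in the Consortium for Functional Glycomics database, limited to those with an available protein sequence. Binding is reported as a within-array Z-score averaged across arrays of one protein sequence and across linkers.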
# [2] = biological target: Fuc(a1-2)Gal(b1-3)GlcNAc(b1-2)Man(a1-3)[Fuc(a1-2)Gal(b1-3)GlcNAc(b1-2)Man(a1-6)]Man(b1-4)GlcNAc(b1-4)GlcNAc
# In short: as §1
# [3] = biological target: Fuc(a1-2)Gal(b1-4)GlcNAc(b1-2)Man(a1-3)[Fuc(a1-2)Gal(b1-4)GlcNAc(b1-2)Man(a1-6)]Man(b1-4)GlcNAc(b1-4)GlcNAc
# In short: as §1
# [4] = biological target: Fuc(a1-2)Gal(b1-4)GlcNAc(b1-3)Gal(b1-4)GlcNAc(b1-3)Gal(b1-4)GlcNAc
# In short: as §1
# [5] = biological target: Fuc(a1-2)Gal6S(b1-3)GlcNAc6S
# In short: as §1
# [6] = biological target: Gal(a1-3)Gal(b1-4)[Fuc(a1-3)]GlcNAc(b1-2)Man(a1-3)[Gal(a1-3)Gal(b1-4)[Fuc(a1-3)]GlcNAc(b1-2)Man(a1-6)]Man(b1-4)GlcNAc(b1-4)GlcNAc
# In short: as §1
# [7] = biological target: Gal(a1-4)Gal(b1-4)Glc
# In short: as §1
# [8] = biological target: Gal(a1-4)Gal(b1-4)GlcNAc(b1-2)Man(a1-3)[Gal(a1-4)Gal(b1-4)GlcNAc(b1-2)Man(a1-6)]Man(b1-4)GlcNAc(b1-4)GlcNAc
# In short: as §1
# [9] = biological target: Gal(b1-3)Gal(b1-4)GlcNAc
# In short: as §1
# [10] = biological target: Gal(b1-3)GalNAc(a1-3)[Fuc(a1-2)]Gal(b1-4)Glc
# In short: as §1
# [11] = biological target: Gal(b1-4)Glc6S
# In short: as §1
# [12] = biological target: Gal(b1-4)GlcNAc(b1-2)Man(a1-3)[Gal(b1-4)GlcNAc(b1-2)Man(a1-6)]Man(b1-4)GlcNAc(b1-4)GlcNAc
# In short: as §1
# [13] = biological target: Gal(b1-4)GlcNAc(b1-2)[Gal(b1-4)GlcNAc(b1-4)]Man(a1-3)[Gal(b1-4)GlcNAc(b1-2)Man(a1-6)]Man(b1-4)GlcNAc(b1-4)GlcNAc
# In short: as §1
# [14] = biological target: Gal(b1-4)GlcNAc(b1-2)[Gal(b1-4)GlcNAc(b1-6)]Man(a1-6)[GlcNAc(b1-4)][Gal(b1-4)GlcNAc(b1-2)[Gal(b1-4)GlcNAc(b1-4)]Man(a1-3)]Man(b1-4)GlcNAc(b1-4)[Fuc(a1-6)]GlcNAc
# In short: as §1
# [15] = biological target: Gal(b1-4)GlcNAc(b1-3)Gal(b1-4)GlcNAc(b1-3)Gal(b1-4)GlcNAc(b1-2)Man(a1-3)[Gal(b1-4)GlcNAc(b1-3)Gal(b1-4)GlcNAc(b1-3)Gal(b1-4)GlcNAc(b1-2)Man(a1-6)]Man(b1-4)GlcNAc(b1-4)[Fuc(a1-6)]GlcNAc
# In short: as §1
# [16] = biological target: Gal(b1-4)GlcNAc(b1-3)Gal(b1-4)GlcNAc(b1-3)Gal(b1-4)GlcNAc(b1-2)[Gal(b1-4)GlcNAc(b1-3)Gal(b1-4)GlcNAc(b1-3)Gal(b1-4)GlcNAc(b1-6)]Man(a1-6)[Gal(b1-4)GlcNAc(b1-3)Gal(b1-4)GlcNAc(b1-3)Gal(b1-4)GlcNAc(b1-2)Man(a1-3)]Man(b1-4)GlcNAc(b1-4)[Fuc(a1-6)]GlcNAc
# In short: as §1
# [17] = biological target: Gal(b1-4)GlcNAc(b1-3)Gal(b1-4)GlcNAc(b1-3)Gal(b1-4)GlcNAc(b1-3)Gal(b1-4)GlcNAc(b1-3)Gal(b1-4)GlcNAc(b1-2)[Gal(b1-4)GlcNAc(b1-3)Gal(b1-4)GlcNAc(b1-3)Gal(b1-4)GlcNAc(b1-3)Gal(b1-4)GlcNAc(b1-3)Gal(b1-4)GlcNAc(b1-6)]Man(a1-6)[Gal(b1-4)GlcNAc(b1-3)Gal(b1-4)GlcNAc(b1-3)Gal(b1-4)GlcNAc(b1-3)Gal(b1-4)GlcNAc(b1-3)Gal(b1-4)GlcNAc(b1-2)Man(a1-3)]Man(b1-4)GlcNAc(b1-4)[Fuc(a1-6)]GlcNAc
# In short: as §1
# [18] = biological target: Gal(b1-4)GlcNAc(b1-3)Gal(b1-4)GlcNAc(b1-6)[Gal(b1-3)]GalNAc
# In short: as §1
# [19] = biological target: Gal(b1-4)GlcNAc(b1-3)Gal(b1-4)[Fuc(a1-3)]GlcNAc(b1-3)Gal(b1-4)[Fuc(a1-3)]GlcNAc
# In short: as §1
# [20] = biological target: Gal(b1-4)GlcNAc(b1-3)GalNAc
# In short: as §1
# [21] = biological target: Gal3S(b1-3)GalNAc
# In short: as §1
# [22] = biological target: Gal3S(b1-3)[Fuc(a1-4)]GlcNAc
# In short: as §1
# [23] = biological target: Gal3S(b1-4)[Fuc(a1-3)]Glc6S
# In short: as §1
# [24] = biological target: Gal3S4S(b1-4)GlcNAc
# In short: as §1
# [25] = biological target: Glc(b1-6)Glc
# In short: as §1
# [26] = biological target: GlcNAc(a1-4)Gal(b1-4)GlcNAc(b1-3)Gal(b1-4)Glc
# In short: as §1
# [27] = biological target: GlcNAc(b1-3)Gal
# In short: as §1
# [28] = biological target: GlcNAc(b1-3)[GlcNAc(b1-4)][GlcNAc(b1-6)]GlcNAc
# In short: as §1
# [29] = biological target: Man(a1-3)[Man(a1-6)]Man(a1-6)[Man(a1-3)]Man(b1-4)GlcNAc(b1-4)GlcNAc
# In short: as §1
# [30] = biological target: Neu5Ac(a2-3)Gal(b1-3)GlcNAc(b1-2)Man
# In short: as §1
# [31] = biological target: Neu5Ac(a2-3)Gal(b1-3)GlcNAc(b1-3)Gal(b1-3)GlcNAc
# In short: as §1
# [32] = biological target: Neu5Ac(a2-3)Gal(b1-3)GlcNAc(b1-3)GalNAc
# In short: as §1
# [33] = biological target: Neu5Ac(a2-3)Gal(b1-3)GlcNAc(b1-4)Gal(b1-4)Glc
# In short: as §1
# [34] = biological target: Neu5Ac(a2-3)Gal(b1-4)Glc
# In short: as §1
# [35] = biological target: Neu5Ac(a2-3)Gal(b1-4)GlcNAc(b1-2)Man
# In short: as §1
# [36] = biological target: Neu5Ac(a2-3)Gal(b1-4)GlcNAc(b1-6)GalNAc
# In short: as §1
# [37] = biological target: Neu5Ac(a2-6)Gal(b1-4)Glc
# In short: as §1
# [38] = biological target: Neu5Ac(a2-6)Gal(b1-4)GlcNAc(b1-2)Man(a1-6)Man(b1-4)GlcNAc(b1-4)GlcNAc
# In short: as §1
# [39] = biological target: Neu5Ac(a2-6)Gal(b1-4)GlcNAc(b1-2)Man(a1-6)[GlcNAc(b1-2)Man(a1-3)]Man(b1-4)GlcNAc(b1-4)GlcNAc
# In short: as §1
# [40] = biological target: Neu5Ac(a2-6)Gal(b1-4)GlcNAc(b1-3)[Neu5Ac(a2-6)Gal(b1-4)GlcNAc(b1-6)]GalNAc
# In short: as §1
# [41] = biological target: Neu5Ac(a2-8)Neu5Ac(a2-8)Neu5Ac(a2-3)[GalNAc(b1-4)]Gal(b1-4)Glc
# In short: as §1
# [42] = biological target: Neu5Gc(a2-3)Gal(b1-4)[Fuc(a1-3)]GlcNAc
# In short: as §1
# [43] = biological target: Neu5Gc(a2-6)Gal(b1-4)GlcNAc
# In short: as §1
# [44] = biological target: Neu5Gc(a2-8)Neu5Gc(a2-3)Gal(b1-4)GlcNAc
# In short: as §1
binder,measurement,setting,value
B1,glycan array binding signal (z-score),[1],-0.541
same,glycan array binding signal (z-score),[2],3.73
same,glycan array binding signal (z-score),[3],2.28
same,glycan array binding signal (z-score),[4],0.143
same,glycan array binding signal (z-score),[5],-0.399
same,glycan array binding signal (z-score),[6],-0.924
same,glycan array binding signal (z-score),[7],2.58
same,glycan array binding signal (z-score),[8],0.083
same,glycan array binding signal (z-score),[9],-0.843
same,glycan array binding signal (z-score),[10],3.31
same,glycan array binding signal (z-score),[11],0.425
same,glycan array binding signal (z-score),[12],0.454
same,glycan array binding signal (z-score),[13],2.79
same,glycan array binding signal (z-score),[14],-1
same,glycan array binding signal (z-score),[15],0.085
same,glycan array binding signal (z-score),[16],3.44
same,glycan array binding signal (z-score),[17],1.02
same,glycan array binding signal (z-score),[18],2.77
same,glycan array binding signal (z-score),[19],-1.13
same,glycan array binding signal (z-score),[20],-0.517
same,glycan array binding signal (z-score),[21],2.59
same,glycan array binding signal (z-score),[22],-0.243
same,glycan array binding signal (z-score),[23],3.51
same,glycan array binding signal (z-score),[24],-0.674
same,glycan array binding signal (z-score),[25],3.22
same,glycan array binding signal (z-score),[26],0.659
same,glycan array binding signal (z-score),[27],0.995
same,glycan array binding signal (z-score),[28],-0.786
same,glycan array binding signal (z-score),[29],3.99
same,glycan array binding signal (z-score),[30],-0.056
same,glycan array binding signal (z-score),[31],-0.917
same,glycan array binding signal (z-score),[32],0.139
same,glycan array binding signal (z-score),[33],2.65
same,glycan array binding signal (z-score),[34],0.753
same,glycan array binding signal (z-score),[35],0.243
same,glycan array binding signal (z-score),[36],-0.601
same,glycan array binding signal (z-score),[37],0.455
same,glycan array binding signal (z-score),[38],-0.426
same,glycan array binding signal (z-score),[39],-0.085
same,glycan array binding signal (z-score),[40],-1.37
same,glycan array binding signal (z-score),[41],-0.254
same,glycan array binding signal (z-score),[42],-0.437
same,glycan array binding signal (z-score),[43],1.41
same,glycan array binding signal (z-score),[44],-0.482
